Test results reported in article PMC7862700, “An all-to-all approach to the identification of sequence-specific readers for epigenetic DNA modifications on cytosine”.

Legend:
Assay in all cases: DAPPL (digital affinity profiling via proximity ligation, sequencing); 10 mM Tris-HCl pH 7.5, 50 mM NaCl, 1 mM DTT, 4% glycerol, room temperature, 30 min; GST-TFs on glutathione beads, 16-mer random dsDNA library, 0.1% formaldehyde crosslink after washing; high values mean tight binding
FEV = biological target: T1, FEV (Homo sapiens, UniProt Q99581 1-238); conditions: protein: recombinant; tags: N-terminal GST; dsDNA, one strand shown
T1 sequence: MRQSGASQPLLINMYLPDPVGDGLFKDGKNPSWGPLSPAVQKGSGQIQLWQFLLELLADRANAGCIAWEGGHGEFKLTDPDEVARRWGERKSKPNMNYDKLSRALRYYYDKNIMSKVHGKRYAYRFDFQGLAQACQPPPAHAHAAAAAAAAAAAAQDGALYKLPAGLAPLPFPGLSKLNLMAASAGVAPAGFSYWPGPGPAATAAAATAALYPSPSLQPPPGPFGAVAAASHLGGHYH
Procedure, shortened: (§1)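 Binding signal is defined as a hexamer's read frequency for one factor over its frequency for the tag-only sample. To obtain reads, GST-fused human transcription factors were expressed in yeast, captured on glutathione beads, barcoded with DNA and pooled with that sample. Pools met 200 nmole of a 16-mer random double-stranded DNA library in Tris/NaCl/DTT/glycerol buffer for 30 min at room temperature before washing, 0.1% formaldehyde crosslinking, proximity ligation (BsaI/T4 ligase, 1 h, 37 °C), PCR and Illumina NextSeq500 sequencing.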

ETV5 = ETV5 (Homo sapiens, UniProt P41161 1-510); conditions: protein: recombinant; tags: N-terminal GST; dsDNA, one strand shown
Procedure, shortened: as §1

HSF1 = HSF1 (Homo sapiens, UniProt Q00613 1-529); conditions: protein: recombinant; tags: N-terminal GST; chain copies: 3; dsDNA, one strand shown
Procedure, shortened: as §1

SPIC = biological target: T2, SPIC (Homo sapiens, UniProt Q8N5J4 1-248); conditions: protein: recombinant; tags: N-terminal GST; dsDNA, one strand shown
T2 sequence: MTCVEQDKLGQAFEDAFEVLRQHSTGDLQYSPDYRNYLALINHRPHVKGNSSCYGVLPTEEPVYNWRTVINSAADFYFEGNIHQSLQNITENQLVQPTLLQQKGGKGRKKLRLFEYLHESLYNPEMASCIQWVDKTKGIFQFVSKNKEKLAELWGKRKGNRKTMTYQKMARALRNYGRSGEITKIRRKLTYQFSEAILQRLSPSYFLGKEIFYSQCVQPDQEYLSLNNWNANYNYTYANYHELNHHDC
Procedure, shortened: as §1

ELF4 = ELF4 (Homo sapiens, UniProt Q99607 1-663); conditions: protein: recombinant; tags: N-terminal GST; dsDNA, one strand shown
Procedure, shortened: as §1

ELK4 = biological target: T3, ELK4 (Homo sapiens, UniProt P28324-2 1-405); conditions: protein: recombinant; tags: N-terminal GST; dsDNA, one strand shown
T3 sequence: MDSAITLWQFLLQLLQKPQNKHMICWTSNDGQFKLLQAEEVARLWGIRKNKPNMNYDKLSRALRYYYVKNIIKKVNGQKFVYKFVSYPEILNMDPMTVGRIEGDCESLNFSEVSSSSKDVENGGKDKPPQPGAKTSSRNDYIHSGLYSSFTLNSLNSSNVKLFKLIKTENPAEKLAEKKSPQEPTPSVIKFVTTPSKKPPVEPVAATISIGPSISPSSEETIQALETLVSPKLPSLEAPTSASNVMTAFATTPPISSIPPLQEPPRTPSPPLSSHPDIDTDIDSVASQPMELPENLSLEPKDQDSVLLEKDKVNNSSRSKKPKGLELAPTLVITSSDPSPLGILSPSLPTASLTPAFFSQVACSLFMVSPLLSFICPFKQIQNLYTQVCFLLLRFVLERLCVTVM
Procedure, shortened: as §1

ETV2 = biological target: T4, ETV2 (Homo sapiens, UniProt O00321 1-342); conditions: protein: recombinant; tags: N-terminal GST; dsDNA, one strand shown
T4 sequence: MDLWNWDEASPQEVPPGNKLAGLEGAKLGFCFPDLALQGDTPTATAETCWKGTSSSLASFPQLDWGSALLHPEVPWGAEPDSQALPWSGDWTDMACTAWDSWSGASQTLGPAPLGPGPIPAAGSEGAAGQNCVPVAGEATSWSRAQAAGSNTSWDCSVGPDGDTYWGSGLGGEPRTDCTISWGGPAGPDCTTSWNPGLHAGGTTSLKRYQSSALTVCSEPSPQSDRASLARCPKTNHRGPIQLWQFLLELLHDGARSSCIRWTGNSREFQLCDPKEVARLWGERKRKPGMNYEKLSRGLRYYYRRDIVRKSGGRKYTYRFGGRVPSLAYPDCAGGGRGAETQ
Procedure, shortened: as §1

ELF3 = biological target: T5, ELF3 (Homo sapiens, UniProt P78545 1-371); conditions: protein: recombinant; tags: N-terminal GST; dsDNA, one strand shown
T5 sequence: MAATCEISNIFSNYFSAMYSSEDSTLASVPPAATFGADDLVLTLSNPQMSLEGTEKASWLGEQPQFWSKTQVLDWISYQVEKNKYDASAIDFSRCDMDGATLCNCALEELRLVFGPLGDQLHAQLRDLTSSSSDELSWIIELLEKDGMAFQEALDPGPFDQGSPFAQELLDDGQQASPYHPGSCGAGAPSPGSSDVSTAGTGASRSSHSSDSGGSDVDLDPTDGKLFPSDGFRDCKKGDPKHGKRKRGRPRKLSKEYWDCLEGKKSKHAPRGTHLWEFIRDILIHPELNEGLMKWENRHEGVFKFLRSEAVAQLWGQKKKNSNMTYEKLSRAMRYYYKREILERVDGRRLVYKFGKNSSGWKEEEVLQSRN
Procedure, shortened: as §1

CRX = CRX (Homo sapiens, UniProt O43186 1-299); conditions: protein: recombinant; tags: N-terminal GST; dsDNA, one strand shown
Procedure, shortened: as §1

ETV1 = ETV1 (Homo sapiens, UniProt P50549 1-477); conditions: protein: recombinant; tags: N-terminal GST; dsDNA, one strand shown
Procedure, shortened: as §1

ERF = biological target: T6, ERF (Homo sapiens, UniProt P50548 1-548); conditions: protein: recombinant; tags: N-terminal GST; dsDNA, one strand shown
T6 sequence: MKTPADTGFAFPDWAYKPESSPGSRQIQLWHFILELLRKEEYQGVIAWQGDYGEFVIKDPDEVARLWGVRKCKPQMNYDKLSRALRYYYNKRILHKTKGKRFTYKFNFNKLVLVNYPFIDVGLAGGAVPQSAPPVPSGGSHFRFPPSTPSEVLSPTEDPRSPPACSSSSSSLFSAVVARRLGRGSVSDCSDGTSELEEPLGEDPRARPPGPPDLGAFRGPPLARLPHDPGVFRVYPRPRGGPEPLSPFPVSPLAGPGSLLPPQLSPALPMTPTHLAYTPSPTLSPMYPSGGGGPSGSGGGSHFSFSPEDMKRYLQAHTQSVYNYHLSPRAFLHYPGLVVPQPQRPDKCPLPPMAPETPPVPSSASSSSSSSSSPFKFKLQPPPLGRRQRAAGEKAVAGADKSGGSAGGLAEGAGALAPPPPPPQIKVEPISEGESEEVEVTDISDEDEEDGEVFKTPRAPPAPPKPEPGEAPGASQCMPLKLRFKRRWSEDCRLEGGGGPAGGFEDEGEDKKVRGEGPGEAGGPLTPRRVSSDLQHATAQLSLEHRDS
Procedure, shortened: as §1

ETV3L = biological target: T7, ETV3L (Homo sapiens, UniProt Q6ZN32 1-361); conditions: protein: recombinant; tags: N-terminal GST; dsDNA, one strand shown
T7 sequence: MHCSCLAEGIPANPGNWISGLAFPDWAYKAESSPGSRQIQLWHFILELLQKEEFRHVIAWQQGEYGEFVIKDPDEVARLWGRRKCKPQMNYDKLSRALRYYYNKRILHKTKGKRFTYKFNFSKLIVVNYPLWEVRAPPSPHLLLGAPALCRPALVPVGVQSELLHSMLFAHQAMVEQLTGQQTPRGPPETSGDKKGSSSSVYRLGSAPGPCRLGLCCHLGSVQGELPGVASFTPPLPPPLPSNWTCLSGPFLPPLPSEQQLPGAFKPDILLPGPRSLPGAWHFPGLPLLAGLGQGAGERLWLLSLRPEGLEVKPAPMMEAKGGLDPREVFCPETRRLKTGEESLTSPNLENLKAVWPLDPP
Procedure, shortened: as §1

ETS2 = biological target: T8, ETS2 (Homo sapiens, UniProt P15036 1-469); conditions: protein: recombinant; tags: N-terminal GST; dsDNA, one strand shown
T8 sequence: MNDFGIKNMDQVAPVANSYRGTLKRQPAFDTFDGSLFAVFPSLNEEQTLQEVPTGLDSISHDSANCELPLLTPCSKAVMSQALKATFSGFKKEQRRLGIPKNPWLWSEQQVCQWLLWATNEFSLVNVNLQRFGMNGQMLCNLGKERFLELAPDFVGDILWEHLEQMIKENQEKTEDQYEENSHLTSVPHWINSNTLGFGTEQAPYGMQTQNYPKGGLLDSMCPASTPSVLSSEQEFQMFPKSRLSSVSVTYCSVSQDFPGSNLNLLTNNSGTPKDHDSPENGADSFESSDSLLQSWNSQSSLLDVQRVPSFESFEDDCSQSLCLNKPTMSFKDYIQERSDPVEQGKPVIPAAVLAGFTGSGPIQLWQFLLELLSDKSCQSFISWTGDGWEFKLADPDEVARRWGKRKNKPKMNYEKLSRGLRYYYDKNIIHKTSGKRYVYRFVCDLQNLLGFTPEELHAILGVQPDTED
Procedure, shortened: as §1

SPDEF = biological target: T9, SPDEF (Homo sapiens, UniProt O95238 1-335); conditions: protein: recombinant; tags: N-terminal GST; dsDNA, one strand shown
T9 sequence: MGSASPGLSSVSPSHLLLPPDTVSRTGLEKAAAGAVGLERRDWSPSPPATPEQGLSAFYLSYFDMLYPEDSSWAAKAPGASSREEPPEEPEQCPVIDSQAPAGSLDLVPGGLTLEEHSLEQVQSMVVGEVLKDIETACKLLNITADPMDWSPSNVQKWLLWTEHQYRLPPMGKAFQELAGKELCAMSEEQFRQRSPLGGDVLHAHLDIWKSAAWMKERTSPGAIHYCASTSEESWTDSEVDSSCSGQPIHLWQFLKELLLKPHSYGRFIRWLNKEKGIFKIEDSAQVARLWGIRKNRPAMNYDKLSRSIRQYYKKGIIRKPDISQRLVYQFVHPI
Procedure, shortened: as §1

ETV7 = biological target: T10, ETV7 (Homo sapiens, UniProt Q9Y603 1-341); conditions: protein: recombinant; tags: N-terminal GST; dsDNA, one strand shown
T10 sequence: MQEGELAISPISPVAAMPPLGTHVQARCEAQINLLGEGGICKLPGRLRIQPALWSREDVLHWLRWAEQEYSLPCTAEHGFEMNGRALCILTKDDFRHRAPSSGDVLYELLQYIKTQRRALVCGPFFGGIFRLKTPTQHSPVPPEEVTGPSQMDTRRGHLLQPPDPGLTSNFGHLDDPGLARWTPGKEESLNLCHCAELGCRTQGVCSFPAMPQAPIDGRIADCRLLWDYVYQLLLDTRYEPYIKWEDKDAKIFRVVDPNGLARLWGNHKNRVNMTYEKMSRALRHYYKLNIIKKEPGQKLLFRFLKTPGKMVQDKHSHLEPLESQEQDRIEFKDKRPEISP
Procedure, shortened: as §1

ELF5 = biological target: T11, ELF5 (Homo sapiens, UniProt Q9UKW6-2 1-255); conditions: protein: recombinant; tags: N-terminal GST; dsDNA, one strand shown
T11 sequence: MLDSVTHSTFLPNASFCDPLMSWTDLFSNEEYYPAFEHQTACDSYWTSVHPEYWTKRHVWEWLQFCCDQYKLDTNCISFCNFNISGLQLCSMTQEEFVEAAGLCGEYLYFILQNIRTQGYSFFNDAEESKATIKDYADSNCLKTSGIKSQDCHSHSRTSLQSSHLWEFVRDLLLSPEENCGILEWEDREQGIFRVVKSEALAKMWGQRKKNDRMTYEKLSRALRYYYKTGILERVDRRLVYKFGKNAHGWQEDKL
Procedure, shortened: as §1

ETV3 = biological target: T12, ETV3 (Homo sapiens, UniProt P41162-2 1-143); conditions: protein: recombinant; tags: N-terminal GST; dsDNA, one strand shown
T12 sequence: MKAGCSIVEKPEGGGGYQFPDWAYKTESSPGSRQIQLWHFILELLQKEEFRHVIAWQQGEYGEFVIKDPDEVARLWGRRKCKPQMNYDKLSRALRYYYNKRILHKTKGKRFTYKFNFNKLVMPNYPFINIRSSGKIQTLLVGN
Procedure, shortened: as §1

ETV6 = ETV6 (Homo sapiens, UniProt P41212 1-452); conditions: protein: recombinant; tags: N-terminal GST; dsDNA, one strand shown
Procedure, shortened: as §1

Sequence of ETV5 (P41161 whole entry): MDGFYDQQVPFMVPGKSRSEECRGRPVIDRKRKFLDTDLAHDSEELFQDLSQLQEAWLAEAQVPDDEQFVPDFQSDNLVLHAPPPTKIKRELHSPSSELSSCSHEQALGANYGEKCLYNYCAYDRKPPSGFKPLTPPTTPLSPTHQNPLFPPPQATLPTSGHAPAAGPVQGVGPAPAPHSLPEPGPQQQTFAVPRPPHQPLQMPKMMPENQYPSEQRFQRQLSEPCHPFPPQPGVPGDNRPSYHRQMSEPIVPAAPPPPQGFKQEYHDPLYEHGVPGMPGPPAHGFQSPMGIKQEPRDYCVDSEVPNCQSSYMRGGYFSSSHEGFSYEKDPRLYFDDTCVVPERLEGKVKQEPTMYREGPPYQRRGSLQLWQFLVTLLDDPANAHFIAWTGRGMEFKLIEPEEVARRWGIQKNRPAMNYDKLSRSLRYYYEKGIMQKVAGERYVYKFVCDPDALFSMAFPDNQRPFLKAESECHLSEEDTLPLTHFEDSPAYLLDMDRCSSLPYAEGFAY
Sequence of CRX (O43186 whole entry): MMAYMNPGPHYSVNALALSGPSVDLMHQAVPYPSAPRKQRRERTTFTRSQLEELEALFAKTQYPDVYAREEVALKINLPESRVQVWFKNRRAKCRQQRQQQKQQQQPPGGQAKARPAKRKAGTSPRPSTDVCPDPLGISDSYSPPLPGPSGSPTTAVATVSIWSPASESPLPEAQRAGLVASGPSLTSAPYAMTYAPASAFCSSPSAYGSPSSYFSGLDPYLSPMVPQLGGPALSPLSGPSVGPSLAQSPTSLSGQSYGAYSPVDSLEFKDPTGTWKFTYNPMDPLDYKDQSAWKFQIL
Sequence of HSF1 (Q00613 whole entry): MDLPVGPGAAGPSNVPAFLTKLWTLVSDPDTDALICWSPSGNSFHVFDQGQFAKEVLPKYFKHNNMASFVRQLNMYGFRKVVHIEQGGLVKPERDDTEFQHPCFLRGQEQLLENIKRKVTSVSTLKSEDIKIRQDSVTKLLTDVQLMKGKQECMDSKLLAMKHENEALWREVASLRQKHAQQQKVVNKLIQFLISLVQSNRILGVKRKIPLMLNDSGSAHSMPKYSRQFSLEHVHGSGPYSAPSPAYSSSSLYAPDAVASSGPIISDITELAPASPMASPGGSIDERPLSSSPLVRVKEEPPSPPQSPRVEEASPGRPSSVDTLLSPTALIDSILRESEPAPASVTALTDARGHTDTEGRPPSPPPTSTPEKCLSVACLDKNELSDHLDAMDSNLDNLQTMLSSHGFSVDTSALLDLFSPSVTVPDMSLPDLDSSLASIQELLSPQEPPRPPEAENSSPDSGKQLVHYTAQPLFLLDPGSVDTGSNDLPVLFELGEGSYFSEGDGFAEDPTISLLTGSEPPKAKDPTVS
Sequence of ETV6 (P41212 whole entry): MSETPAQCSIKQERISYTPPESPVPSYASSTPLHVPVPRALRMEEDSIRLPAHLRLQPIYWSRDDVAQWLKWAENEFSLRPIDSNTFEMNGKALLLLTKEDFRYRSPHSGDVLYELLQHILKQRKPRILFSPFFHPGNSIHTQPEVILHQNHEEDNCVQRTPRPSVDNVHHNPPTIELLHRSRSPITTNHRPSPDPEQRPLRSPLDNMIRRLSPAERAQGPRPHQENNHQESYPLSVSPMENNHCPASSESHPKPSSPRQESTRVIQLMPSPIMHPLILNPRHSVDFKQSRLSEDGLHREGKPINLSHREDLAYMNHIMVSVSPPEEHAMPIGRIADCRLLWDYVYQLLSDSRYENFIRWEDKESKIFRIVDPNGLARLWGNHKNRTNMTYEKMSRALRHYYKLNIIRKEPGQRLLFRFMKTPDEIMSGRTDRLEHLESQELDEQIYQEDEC
Sequence of ELF4 (Q99607 whole entry): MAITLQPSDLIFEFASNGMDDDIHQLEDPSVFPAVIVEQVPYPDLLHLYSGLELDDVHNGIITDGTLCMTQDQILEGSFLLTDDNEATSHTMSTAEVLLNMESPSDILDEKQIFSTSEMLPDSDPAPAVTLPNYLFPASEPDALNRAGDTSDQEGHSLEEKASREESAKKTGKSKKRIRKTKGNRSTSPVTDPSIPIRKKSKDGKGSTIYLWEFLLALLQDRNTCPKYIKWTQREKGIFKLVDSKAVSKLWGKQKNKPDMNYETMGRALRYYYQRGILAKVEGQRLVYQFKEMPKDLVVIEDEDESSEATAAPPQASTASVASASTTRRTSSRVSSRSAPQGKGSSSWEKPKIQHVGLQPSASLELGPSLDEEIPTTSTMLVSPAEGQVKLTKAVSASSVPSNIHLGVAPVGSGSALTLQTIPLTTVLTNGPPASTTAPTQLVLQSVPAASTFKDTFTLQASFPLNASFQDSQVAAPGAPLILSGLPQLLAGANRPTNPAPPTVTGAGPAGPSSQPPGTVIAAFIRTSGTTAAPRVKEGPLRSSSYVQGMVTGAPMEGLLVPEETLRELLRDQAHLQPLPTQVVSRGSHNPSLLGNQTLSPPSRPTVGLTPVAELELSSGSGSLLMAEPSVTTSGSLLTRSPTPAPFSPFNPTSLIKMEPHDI
Sequence of ETV1 (P50549 whole entry): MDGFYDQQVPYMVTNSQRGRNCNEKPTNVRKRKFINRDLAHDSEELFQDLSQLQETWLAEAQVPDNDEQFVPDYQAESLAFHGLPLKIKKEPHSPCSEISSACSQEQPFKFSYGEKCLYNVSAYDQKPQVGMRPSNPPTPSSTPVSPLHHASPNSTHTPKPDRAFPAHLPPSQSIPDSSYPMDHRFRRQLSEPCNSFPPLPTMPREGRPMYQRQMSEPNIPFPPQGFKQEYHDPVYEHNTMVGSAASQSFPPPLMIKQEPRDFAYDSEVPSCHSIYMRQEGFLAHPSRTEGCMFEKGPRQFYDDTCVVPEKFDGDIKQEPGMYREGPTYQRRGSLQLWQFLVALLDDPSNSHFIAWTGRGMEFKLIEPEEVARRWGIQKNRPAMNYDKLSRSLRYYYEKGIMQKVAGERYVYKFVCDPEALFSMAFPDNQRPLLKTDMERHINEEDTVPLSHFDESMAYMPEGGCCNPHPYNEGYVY

CTGGAA
binding signal (FEV): 1.2 fold enrichment (6-mer frequency, TF over GST control)
binding signal (ETV5): 1.29 fold enrichment (6-mer frequency, TF over GST control)
binding signal (HSF1): 4.43 fold enrichment (6-mer frequency, TF over GST control)
binding signal (SPIC): 1.2 fold enrichment (6-mer frequency, TF over GST control)
binding signal (ELF4): 1.23 fold enrichment (6-mer frequency, TF over GST control)
binding signal (ELK4): 1.08 fold enrichment (6-mer frequency, TF over GST control)
binding signal (ETV2): 1.43 fold enrichment (6-mer frequency, TF over GST control)
binding signal (ELF3): 1.11 fold enrichment (6-mer frequency, TF over GST control)
binding signal (CRX): 1.89 fold enrichment (6-mer frequency, TF over GST control)
binding signal (ETV1): 1.32 fold enrichment (6-mer frequency, TF over GST control)
binding signal (ERF): 1.26 fold enrichment (6-mer frequency, TF over GST control)
binding signal (ETV3L): 1.36 fold enrichment (6-mer frequency, TF over GST control)
binding signal (ETS2): 1.3 fold enrichment (6-mer frequency, TF over GST control)
binding signal (SPDEF): 1.16 fold enrichment (6-mer frequency, TF over GST control)
binding signal (ETV7): 1.32 fold enrichment (6-mer frequency, TF over GST control)
binding signal (ELF5): 1.34 fold enrichment (6-mer frequency, TF over GST control)
binding signal (ETV3): 1.27 fold enrichment (6-mer frequency, TF over GST control)
binding signal (ETV6): 1.34 fold enrichment (6-mer frequency, TF over GST control)
